# Source: PubChem BioAssay
# HCV inhibitor: blocks hepatitis C virus; Huh7.5.1 HCVcc-Cre infection, luciferase reporter, 44 h; Potency, µM (doses to about 41.8 µM), without a hit: at the highest dose activity change, negative = inhibition, most hits filed as inhibitors; 3.4% of 340,000 active; AID 651820; note: potency is the fitted concentration of half-maximal effect
#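 Cells seeded at 1,000/well and cultured 4 h, then compounds added followed by HCVcc-Cre virus (~0.5 moi). After 44 h further culture, luciferase substrate was added, plates held 15 min at room temperature, and luminescence read for 15 sec.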
# Vaccinia Venus: inhibitors of vaccinia virus (Venus reporter). Vaccinia virus Venus reporter expression, fluorescence. Potency, µM (highest dose often 36.5 µM), without a hit: at the top dose activity change, negative = inhibition, hits mostly inhibitors. 0.46% of 330,000 active; calls by dose curve; tested in A549 cells; note: potency is the fitted concentration of half-maximal effect; nearly all actives have a fitted effect of over 30% in size
# Sm TGR block: S. mansoni TGR enzyme inhibition | Q962Y6 | purified TGR, DTNB reduction, TNB absorbance 405 nm | Potency, µM (series often up to 114 µM), for inactives: at the top dose activity change, negative = inhibition, usual class: inhibitors | 3% of 360,000 active; note: potency is the fitted concentration of half-maximal effect; nearly all actives have a fitted effect of over 60% in size
#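 Kinetic colorimetric format: TGR-catalysed, NADPH-driven DTNB reduction monitored via TNB absorbance. Enzyme dispensed at 20 nM; compound exposure 15 min at room temperature before reaction start.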
# HCMV antiviral: human cytomegalovirus inhibition. HFF cells, HCMV-luciferase reporter, 72 h; stronger effect = lower value. activity change, negative = inhibition, % at 57.5 µM. 4.5% of 410,000 active. AID 1259415; in the data active = activity change below about -60%; inconclusive = no clear call, values can overlap the other calls; inactive = above about -39%
#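 Two compound doses tested in HFFs infected with HCMV-luciferase, MOI 1 PFU/cell, 72 h at 37C. Lysate luminescence read with OneGlo; data normalized against buffer-only and 10uM Salinomycin inhibitor controls.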
# Vaccinia mCherry: inhibitors of vaccinia virus infection (mCherry reporter signal) | AID 720579 | 0.63% of 310,000 active | Potency, µM (top dose mostly 36.5 µM), for the others: at the highest dose activity change, negative = inhibition, actives largely listed as inhibitors | Vaccinia virus mCherry reporter infection, fluorescence; calls by dose curve; tested in A549 cells; note: potency is the fitted concentration of half-maximal effect; nearly all actives have a fitted effect of over 35% in size
# FMDV antiviral: blocks foot and mouth disease virus. FMDV antiviral cell-based qHTS. Potency, µM (doses to about 57.9 µM), without a hit: top-dose activity change, negative = inhibition, usual class: inhibitors. 1.2% of 410,000 active. AID 1159524; calls by dose curve; tested in HEK293T cells; note: read-out not given here; potency is the fitted concentration of half-maximal effect; nearly all actives have a fitted effect of over 45% in size
# * = called active by the depositor; i = inactive; ? = inconclusive; . = no result shown; [ ] = remark or other dose. Sampled rows, rich in hits. Any-hit rate of the full collection: about 9.3%. Unless noted, calls come from the whole dose curve; as a rule, active = well fitted curve in the direction sought with a large enough effect; inconclusive = small, poorly fitted or top-dose-only effect, or another doubt; inactive = no such curve, though single readings can be large; an effect the other way counts as inactive or inconclusive. % is set by controls: 0 for no effect and ±100 for the full control effect.
SMILES,HCV inhibitor,Vaccinia Venus,Sm TGR block,HCMV antiviral,Vaccinia mCherry,FMDV antiviral
CC(=O)C1=C(C)N(Cc2ccccc2)C(=O)N[C@H]1CCc1ccccc1,?,-19.9%,-22.9%,-92.7*,-30.0%,?
O=C(Oc1ccc2c(=O)c(Cl)coc2c1)c1cccnc1,19.5%,-6.2%,31.6µM*,-0.1,-10.3%,8.3%
COc1ccc(CN2CCN(S(=O)(=O)c3ccc(NC(C)=O)cc3)CC2)cc1OC,-23.3%,-28.1%,3.6%,?,-10.7%,.
CCOc1ccc(C(=O)CCC(=O)N2CCN(c3ccccc3O)CC2)cc1,?,-12.3%,.,-20.9,-1.3%,35.5µM*
N#CCCN1CCN(S(=O)(=O)c2ccc(C#N)cc2)CC1,5.7%,-17.2%,0.0%,-6.9,.,-20.2%
Cc1nn(-c2ccc(F)cc2)c(Cl)c1/C=C/C(=O)OCC(=O)Nc1ccc(F)cc1F,12.2%,-12.0%,-0.6%,6.8,i,0.0%
CCC(C)C(=O)Nc1nc(C)c(-c2csc(Nc3ccc(Cl)cc3)n2)s1 (stereo unspecified),-25.1%,?,-9.7%,-90.4*,?,0.0%
CCn1c(=O)c2cc(C(=O)NCCCN3CCC(C)CC3)sc2c2ccccc21,.,-22.5%,-0.3%,-76.1*,-24.1%,-6.9%
Cc1c(C(=O)N/N=C/c2ccccc2)[nH]c2ccc(Cl)cc12,?,?,-1.4%,-70.3*,-29.6%,101.4%
CCOc1cc(/C=C2\N=C(C)OC2=O)cc(Cl)c1OCC(=O)OC,5.6%,4.4%[7.34 µM],.,13.0,i[7.34 µM],-9.8%
COC(=O)c1ccc(S(=O)(=O)NCc2ccco2)n1C,2.2%,-5.9%,35.5µM*,10.6,i,23.5%
CC1OC(C(C)(C)C)Cc2[nH][nH]c(=O)c21 (stereo unspecified),.,6.3%,.,6.8,i,0.0%
O=C(O)CN1C(=O)/C(=C\c2cccc(OCc3ccccc3)c2)SC1=S,4.2%,.,0.501µM*,6.9,.,0.0%
Cc1cccc(NC(=O)c2c(O)c3ccccc3n(C)c2=O)c1,?,.,-4.9%,126.7,.,0.0%
CCC(/C=C1\Sc2ccc(OC)cc2N1CCO)=C\c1sc2ccc(OC)cc2[n+]1CCO,5.01µM*,23.9%,11.2µM*,-97.7*,48.0%,17.8µM*
CC(C)(C)NCC(O)CON=C1c2ccccc2-c2ccccc21 (stereo unspecified),25.1µM*,?,2.5%,-5.3,?,?
CN1C(=O)/C(=C\C(=O)c2cccs2)c2ccccc21,12.9%,-5.4%,-29.8%,-99.5*,i,22.4µM*
CCCc1n[nH]c(=O)c2c1nnn2Cc1ccccc1F,13.9%,-7.3%,-1.8%,28.8,i,-20.5%
CC(C)C1Nc2ccc(C(=O)NCc3ccco3)cc2NC1=O (stereo unspecified),3.8%,-3.3%,-28.8%,72.4,-1.2%,12.1%
CC(=O)NC(Cc1ccccc1)C(=O)NC(Cc1ccccc1)C(=O)O (stereo unspecified),3.6%,.,?,-32.5,.,0.9%
CCOC(=O)COc1coc(CN2CCN(c3ccccc3)CC2)cc1=O,17.0%,-6.4%,-9.4%,-61.0*,-7.8%,-3.0%
Cc1cc(NC(=O)c2cccc(Br)c2)n[nH]1,13.4%,-6.7%,8.6%,29.5,-6.3%,67.2%
COC(=O)C1CN(S(=O)(=O)c2ccc(NC(C)=O)cc2)CCS1 (stereo unspecified),17.6%,-16.8%,-1.3%,-15.8,-15.8%,-6.3%
CC(=O)/C(=N/Nc1cccc(C)c1)N1CCOCC1,8.2%,.,50.1µM*,-5.1,.,-7.4%
O=C(Nc1cccc(Cl)c1)C1C2C=CC3(O2)C1C(=O)N(CCN1CCCCC1)C3C(=O)NC1CCCCC1 (stereo unspecified),-5.5%,-19.9%,-2.7%,-40.0,-2.7%,7.4%
C(=N\Nc1ccccn1)/c1c[nH]c2ccccc12,-23.7%,?,10.8%,-67.8*,?,11.9%
C#CCOc1c(/C=C\c2nc(O)c([N+](=O)[O-])c(=O)[nH]2)cc(Br)cc1OC,10.4%,.,35.5µM*,-14.6,.,-4.0%
COc1ccc(-c2ccc(CCC(=O)O)n2-c2cc(Cl)ccc2O)cc1,.,-8.1%,?,31.9,-20.8%,21.9%
CCO[C@H]1OC(C(=O)N2CCN(Cc3ccccc3)CC2)=C[C@@H](c2coc3ccccc3c2=O)[C@@H]1CCCO,-21.1%,-22.4%,-22.5%,-15.3,i,-28.6%
Cc1c(C(=O)N/N=C/c2ccc(N(C)C)cc2)[nH]c2ccc(Cl)cc12,?,-7.9%,3.7%,-76.4*,-16.3%,41.4%
